This is an account of results in the supplement of paper PMC10037445.

Several values for one entry are separate records, joined by “and”; a condition that tells them apart may be missing. Equal values may be shown once. The full ranking holds about 2,900 compounds; the median of “NF-kB SEAP reporter activity, fold change vs agonist alone” is about 0.99, and the highest 2% start at about 2.6. What follows is part of a selection rich in the highest values, with near analogues and random picks from the rest.

In assay [1] the test system is RAW-Dual. Briefly: NF-kB SEAP reporter activity, fold change vs agonist alone; higher = enhanced NF-kB activity. Particulars: library stock concentration (final ~1000-fold dilution): 10 mM. An outline of the steps: (§1)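 Cytotoxic wells were those whose IncuCyte confluency was below 70% of agonist controls in both mask sets. The cells were RAW-Dual macrophages at 50,000 cells/well in DMEM on 384-well plates, dosed with 50 nL of library stock by pin tool, stimulated with a PRR agonist 1 h later, and kept at 37 °C, 5% CO2 for 20 hours. IRF and NF-κB reporter activity, as fold change over agonist-alone wells, came from supernatant read by QuantiLuc luminescence and QuantiBlue absorbance, respectively.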

Assay [2] concerns RAW-Dual. In words: NF-kB SEAP reporter activity, fold change vs agonist alone; cytotoxicity flag (confluency mask): not cytotoxic; higher = enhanced NF-kB activity. The method in brief: as §1
Assay [3] has as its system RAW-Dual. Briefly: NF-kB SEAP reporter activity, fold change vs agonist alone; cytotoxicity flag (confluency mask): cytotoxic (confluency <70% of control); higher = enhanced NF-kB activity. An outline of the steps: as §1
[4] abbreviates: cytotoxicity flag (confluency mask): not cytotoxic, agonist: Imiquimod (TLR7) […].
Where [5] appears, read: cytotoxicity flag (confluency mask): not cytotoxic, agonist: MPLA (TLR4) […].
[6] abbreviates: agonist: ODN 1826 (TLR9) 0.5 ug/mL.
[7] abbreviates: agonist: Pam2CSK4 (TLR2/6) 0.1 ug/mL.
[8] abbreviates: agonist: Pam3CSK4 (TLR2/1) 0.1 ug/mL.
The mark [9] stands for this setting: cytotoxicity flag (confluency mask): cytotoxic (confluency <70% of control), agonist: Imiquimod (TLR7) […].
Where [10] appears, read: cytotoxicity flag (confluency mask): cytotoxic (confluency <70% of control), agonist: MPLA (TLR4) […].

As to `Cl.Clc1cccc(-c2nnnn2Cc2cccnc2)c1Cl`, the “NF-kB SEAP reporter activity” value was determined as 1 with RAW-Dual [1] (setting [4]) and 1.06 in the assay on RAW-Dual [1] (setting [5]).

In the case of `Cl.Clc1cccc(-c2nnnn2Cc2cccnc2)c1Cl` (library stock concentration (final ~1000-fold dilution): 10 mM), the “NF-kB SEAP reporter activity” value is 1.07 with RAW-Dual [2] (agonist: LPS (TLR4) 0.1 ug/mL), 0.95 with RAW-Dual [2] (setting [6]), 1.04 in the assay with RAW-Dual [2] (setting [7]) and 0.958 with RAW-Dual [2] (setting [8]).

Regarding `CC1COC2Cn3cc(C(=O)NCc4ccc(F)cc4F)c(=O)c(O)c3C(=O)N12` (centres undefined) (library stock concentration (final ~1000-fold dilution): 10 mM), the “NF-kB SEAP reporter activity” value in the assay with RAW-Dual [2] (agonist: LPS (TLR4) 0.1 ug/mL) was 1.38; in the assay with RAW-Dual [2] (setting [6]), 1.03; in the assay on RAW-Dual [2] (setting [7]), 0.808; in the assay on RAW-Dual [2] (setting [8]) it was 0.866.

On to `CC1COC2Cn3cc(C(=O)NCc4ccc(F)cc4F)c(=O)c(O)c3C(=O)N12` (centres undefined), for which the results for the “NF-kB SEAP reporter activity” value in the assay on RAW-Dual [1] (setting [4]) and in the assay with RAW-Dual [1] (setting [5]) were 0.969 and 1.11, respectively.

As for `C=CC(=O)Nc1cccc(Nc2nc(Nc3ccc(NC4CN(CCF)C4)cc3OC)ncc2C(F)(F)F)c1`, the “NF-kB SEAP reporter activity” value in the assay on RAW-Dual [1] (setting [4]) was found to be 1.26; in the assay on RAW-Dual [1] (setting [5]), 1.53.

`CCC1C(=O)N(C)c2cnc(Nc3ccc(C(=O)NC4CCN(C)CC4)cc3OC)nc2N1C1CCCC1` (centres undefined) (library stock concentration (final ~1000-fold dilution): 10 mM): the “NF-kB SEAP reporter activity” value in the assay with RAW-Dual [3] (agonist: LPS (TLR4) 0.1 ug/mL) was 0.276; with RAW-Dual [3] (setting [6]) it was 1.3; in the assay with RAW-Dual [3] (setting [7]), 1.54; in the assay with RAW-Dual [3] (setting [8]), 3.64.

Turning to `COc1cc(OC2CCN(C)CC2)ccc1Nc1ncc2c(n1)n(C1CCCC1)c(=O)n2C` (library stock concentration (final ~1000-fold dilution): 10 mM), the “NF-kB SEAP reporter activity” value is 1.17 in the assay on RAW-Dual [2] (agonist: LPS (TLR4) 0.1 ug/mL), 0.955 with RAW-Dual [2] (setting [6]), 0.964 in the assay with RAW-Dual [2] (setting [7]) and 1.16 with RAW-Dual [2] (setting [8]).

As for `COc1cc(OC2CCN(C)CC2)ccc1Nc1ncc2c(n1)n(C1CCCC1)c(=O)n2C`, the “NF-kB SEAP reporter activity” value came out at 1.11 in the assay with RAW-Dual [1] (setting [4]) and 0.875 in the assay with RAW-Dual [1] (setting [5]).

As for `COc1cc(C(=O)NC2CCN(C)CC2)ccc1Nc1ncc2c(n1)N(C1CCCC1)CC(F)(F)C(=O)N2C` (library stock concentration (final ~1000-fold dilution): 10 mM), the “NF-kB SEAP reporter activity” value in the assay with RAW-Dual [3] (agonist: LPS (TLR4) 0.1 ug/mL) amounted to 5.16; in the assay on RAW-Dual [3] (setting [6]) it was 0.745; with RAW-Dual [3] (setting [7]), 1.3; with RAW-Dual [3] (setting [8]), 3.04.

With `C=CC(=O)Nc1cccc(Nc2nc(Nc3ccc(NC4CN(CCF)C4)cc3OC)ncc2C(F)(F)F)c1` (library stock concentration (final ~1000-fold dilution): 10 mM), the “NF-kB SEAP reporter activity” value with RAW-Dual [2] (agonist: LPS (TLR4) 0.1 ug/mL) came out at 0.561; in the assay on RAW-Dual [2] (setting [6]), 0.536; in the assay on RAW-Dual [2] (setting [7]) it was 0.359; in the assay with RAW-Dual [2] (setting [8]) it was 0.725.

In the case of `CCC(=O)Nc1cccc(Oc2nc(Nc3ccc(N4CCN(C)CC4)cc3OC)ncc2Cl)c1` (library stock concentration (final ~1000-fold dilution): 10 mM), the “NF-kB SEAP reporter activity” value amounted to 1.65 in the assay with RAW-Dual [3] (agonist: LPS (TLR4) 0.1 ug/mL), 0.875 in the assay on RAW-Dual [3] (setting [6]), 0.603 in the assay with RAW-Dual [3] (setting [7]) and 1.02 in the assay with RAW-Dual [3] (setting [8]).

Consider `Cc1cc(Nc2ncc3c(n2)N(C)C(=O)N(c2cc(NC(=O)c4cccc(C(F)(F)F)c4)ccc2C)C3)n(C)n1` (library stock concentration (final ~1000-fold dilution): 10 mM), for which the “NF-kB SEAP reporter activity” value with RAW-Dual [3] (agonist: LPS (TLR4) 0.1 ug/mL) is 0.283; in the assay on RAW-Dual [3] (setting [6]) it was 0.186; with RAW-Dual [3] (setting [7]), 0.0623; in the assay on RAW-Dual [3] (setting [8]), 0.124.

As to `CCC1C(=O)N(C)c2cnc(Nc3ccc(C(=O)NC4CCC(N5CCN(CC6CC6)CC5)CC4)cc3OC)nc2N1C(C)C` (centres undefined), the results for the “NF-kB SEAP reporter activity” value in the assay on RAW-Dual [1] (setting [4]) and with RAW-Dual [1] (setting [5]) were 0.55 and 0.684, respectively.

With `CCC1C(=O)N(C)c2cnc(Nc3ccc(C(=O)NC4CCN(C)CC4)cc3OC)nc2N1C1CCCC1` (centres undefined), the “NF-kB SEAP reporter activity” value in the assay with RAW-Dual [1] (setting [9]) is 2.21; in the assay with RAW-Dual [1] (setting [10]) it was 0.949.

As for `Cc1cc(Nc2ncc3c(n2)N(C)C(=O)N(c2cc(NC(=O)c4cccc(C(F)(F)F)c4)ccc2C)C3)n(C)n1`, the “NF-kB SEAP reporter activity” value with RAW-Dual [1] (setting [9]) is 0.128; with RAW-Dual [1] (setting [10]), 0.265.

In the case of `CCC(=O)Nc1cccc(Oc2nc(Nc3ccc(N4CCN(C)CC4)cc3OC)ncc2Cl)c1`, the “NF-kB SEAP reporter activity” value in the assay with RAW-Dual [1] (setting [9]) was 1.1; in the assay on RAW-Dual [1] (setting [10]) it was 1.7.

For the compound `COc1cc(C(=O)NC2CCN(C)CC2)ccc1Nc1ncc2c(n1)N(C1CCCC1)CC(F)(F)C(=O)N2C`, the figures for the “NF-kB SEAP reporter activity” value in the assay with RAW-Dual [1] (setting [9]) and with RAW-Dual [1] (setting [10]) were 1.71 and 2.85, respectively.

For `CCC1C(=O)N(C)c2cnc(Nc3ccc(C(=O)NC4CCC(N5CCN(CC6CC6)CC5)CC4)cc3OC)nc2N1C(C)C` (centres undefined) (library stock concentration (final ~1000-fold dilution): 10 mM), the “NF-kB SEAP reporter activity” value in the assay on RAW-Dual [2] (agonist: LPS (TLR4) 0.1 ug/mL) came to 5.71; with RAW-Dual [2] (setting [6]), 0.977; with RAW-Dual [2] (setting [7]), 1.95; in the assay with RAW-Dual [2] (setting [8]), 0.886.

Turning to `Cl.Cl.OCCN1CCN(CC/C=C2/c3ccccc3Sc3ccc(C(F)(F)F)cc32)CC1` (library stock concentration (final ~1000-fold dilution): 10 mM), the “NF-kB SEAP reporter activity” value in the assay on RAW-Dual [3] (agonist: LPS (TLR4) 0.1 ug/mL) was 0.443; with RAW-Dual [3] (setting [6]), 0.412; with RAW-Dual [3] (setting [7]), 0.431; with RAW-Dual [3] (setting [8]) it was 0.63.

Turning to `Cl.Cl.OCCN1CCN(CC/C=C2/c3ccccc3Sc3ccc(C(F)(F)F)cc32)CC1`, the “NF-kB SEAP reporter activity” value in the assay with RAW-Dual [1] (setting [9]) was determined as 1.58; in the assay with RAW-Dual [1] (setting [10]), 0.876.

Consider `CC(=O)OC12COC1CC(O)C1(C)C(=O)C(O)C3=C(C)C(OC(=O)C(O)C(NC(=O)OC(C)(C)C)c4ccccc4)CC(O)(C(OC(=O)c4ccccc4)C21)C3(C)C` (centres undefined) (library stock concentration (final ~1000-fold dilution): 10 mM), for which the “NF-kB SEAP reporter activity” value with RAW-Dual [2] (agonist: LPS (TLR4) 0.1 ug/mL) worked out at 1.2; in the assay on RAW-Dual [2] (setting [6]), 0.995; in the assay on RAW-Dual [2] (setting [7]) it was 1.02; in the assay with RAW-Dual [2] (setting [8]), 0.841.

`CC(=O)OC12COC1CC(O)C1(C)C(=O)C(O)C3=C(C)C(OC(=O)C(O)C(NC(=O)OC(C)(C)C)c4ccccc4)CC(O)(C(OC(=O)c4ccccc4)C21)C3(C)C` (centres undefined): the “NF-kB SEAP reporter activity” value was 1.14 in the assay with RAW-Dual [1] (setting [4]) and 1.24 with RAW-Dual [1] (setting [5]).

As to `CC(C(O)c1ccc(O)cc1)N1CCC(Cc2ccccc2)CC1.CC(C(O)c1ccc(O)cc1)N1CCC(Cc2ccccc2)CC1.O=C(O)C(O)C(O)C(=O)O` (centres undefined) (library stock concentration (final ~1000-fold dilution): 10 mM), the “NF-kB SEAP reporter activity” value in the assay with RAW-Dual [2] (agonist: LPS (TLR4) 0.1 ug/mL) was 1.19; in the assay on RAW-Dual [2] (setting [6]) it was 0.64; with RAW-Dual [2] (setting [7]), 1.04; with RAW-Dual [2] (setting [8]), 0.922.

As to `CC(C(O)c1ccc(O)cc1)N1CCC(Cc2ccccc2)CC1.CC(C(O)c1ccc(O)cc1)N1CCC(Cc2ccccc2)CC1.O=C(O)C(O)C(O)C(=O)O` (centres undefined), the “NF-kB SEAP reporter activity” value is 1.14 in the assay with RAW-Dual [1] (setting [4]) and 0.926 in the assay with RAW-Dual [1] (setting [5]).

Consider `Cn1c(=O)cc(N2CCCC(N)C2)n(Cc2ccccc2C#N)c1=O` (centres undefined), for which the “NF-kB SEAP reporter activity” value in the assay with RAW-Dual [1] (setting [4]) worked out at 1.08.

`Cn1c(=O)cc(N2CCCC(N)C2)n(Cc2ccccc2C#N)c1=O` (centres undefined) (library stock concentration (final ~1000-fold dilution): 10 mM): the “NF-kB SEAP reporter activity” value with RAW-Dual [2] (agonist: LPS (TLR4) 0.1 ug/mL) was 1.04 and 1.31; in the assay on RAW-Dual [2] (setting [6]), 0.953 and 1.01; in the assay with RAW-Dual [2] (setting [7]) it was 1.16 and 1.1; in the assay on RAW-Dual [2] (setting [8]), 0.92 and 1.24.

Take `O=C(Nc1ccccc1C(=O)NC1CCCCNC1=O)c1cc2ccccc2s1` (centres undefined) (library stock concentration (final ~1000-fold dilution): 10 mM): the “NF-kB SEAP reporter activity” value in the assay with RAW-Dual [2] (agonist: LPS (TLR4) 0.1 ug/mL) was determined as 2.62; in the assay on RAW-Dual [2] (setting [6]), 1.04; in the assay on RAW-Dual [2] (setting [7]), 1.1; with RAW-Dual [2] (setting [8]), 1.47.

On to `O=C(Nc1ccccc1C(=O)NC1CCCCNC1=O)c1cc2ccccc2s1` (centres undefined), for which the “NF-kB SEAP reporter activity” value with RAW-Dual [1] (setting [4]) came out at 1.06; in the assay with RAW-Dual [1] (setting [5]), 1.16.

On to `CC12CC(O)C3CC1(OC1OC(CO)C(O)C(O)C1O)C3(COC(=O)c1ccccc1)C(=O)O2` (centres undefined), for which the “NF-kB SEAP reporter activity” value in the assay with RAW-Dual [1] (setting [4]) was found to be 0.925; in the assay on RAW-Dual [1] (setting [5]), 1.04.

In the case of `CC12CC(O)C3CC1(OC1OC(CO)C(O)C(O)C1O)C3(COC(=O)c1ccccc1)C(=O)O2` (centres undefined) (library stock concentration (final ~1000-fold dilution): 10 mM), the “NF-kB SEAP reporter activity” value was 1.33 in the assay with RAW-Dual [2] (agonist: LPS (TLR4) 0.1 ug/mL), 0.943 with RAW-Dual [2] (setting [6]), 1.11 in the assay with RAW-Dual [2] (setting [7]) and 1.16 in the assay with RAW-Dual [2] (setting [8]).
